Laboratory results from the supplement of paper PMC10849652.
The full data set covers some 7,900 targets. This sample favours those with a hit. About 0.6% of all pairs of compound and target were hits.

How the values were obtained:
Assay in all cases: log2 fold change, soluble protein after heating vs DMSO (PISA); higher = thermal stabilisation; K562 cells, 10 uM, 30 min; active = over 0.2 and 3.5 SD of the protein, either way, in both replicates (recomputed)
[1] = compound: C1=CC=C(C=C1)[C@H](COC2=CC3=C(C=C2)NC(=O)N3)NC(=O)C4=CC=CN(C4=O)CC5=CC(=C(C=C5)F)F
Procedure, shortened: (§1)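 K562 cells at 2×10^6 cells/mL were exposed to 10 μM compound for 30 min, then aliquots were heated for 3 min across 48°C-58°C, pooled, and extracted in PBS containing 0.5% NP-40 at 4°C. The supernatant after 21,000xg for 90 min was taken as soluble protein and measured by TMTpro 16plex LC-MS/MS with channel sums equalised. Thermal stability is reported relative to control samples, with values from duplicates. Fold changes are given on a log2 scale.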

[2] = compound: CC1=C(SC2=C1C(=N[C@H](C3=NN=C(N32)C)CC(=O)N)C4=CC=C(C=C4)Cl)C
Procedure, shortened: as §1

[3] = compound: CC1=C2C(=CC=C1)N=C(N(C2=O)C3=CC=CC=C3C)CN4C=NC5=C(N=CN=C54)N
Procedure, shortened: as §1

[4] = compound: Cc1sc2c(c1C)C(c1ccc(Cl)cc1)=N[C@@H](CC(=O)OC(C)(C)C)c1nnc(C)n1-2
Procedure, shortened: as §1

[5] = compound: c1ccc([C@@H]2C[C@H]2NC2CCNCC2)cc1
Procedure, shortened: as §1

Measured: log2 fold change

PCK2 (UniProt Q16822)
UniProt Q16822, sequence (Q16822 whole entry, looked up): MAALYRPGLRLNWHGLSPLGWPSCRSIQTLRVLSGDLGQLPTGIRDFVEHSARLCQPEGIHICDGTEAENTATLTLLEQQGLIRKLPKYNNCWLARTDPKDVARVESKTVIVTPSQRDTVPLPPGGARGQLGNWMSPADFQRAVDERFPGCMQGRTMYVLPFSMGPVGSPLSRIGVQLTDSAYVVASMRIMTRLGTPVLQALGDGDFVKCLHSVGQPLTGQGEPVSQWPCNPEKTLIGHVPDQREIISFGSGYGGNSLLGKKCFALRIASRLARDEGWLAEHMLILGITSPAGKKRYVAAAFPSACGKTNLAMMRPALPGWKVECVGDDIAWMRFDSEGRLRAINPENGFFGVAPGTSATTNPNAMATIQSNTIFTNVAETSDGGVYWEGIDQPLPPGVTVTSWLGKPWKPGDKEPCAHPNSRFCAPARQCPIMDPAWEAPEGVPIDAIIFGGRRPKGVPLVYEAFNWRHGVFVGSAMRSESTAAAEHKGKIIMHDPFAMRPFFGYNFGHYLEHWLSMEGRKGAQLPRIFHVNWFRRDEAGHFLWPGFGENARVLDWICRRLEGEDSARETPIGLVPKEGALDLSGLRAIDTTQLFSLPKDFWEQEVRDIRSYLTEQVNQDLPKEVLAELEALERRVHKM
inactive: [1] 0.051 | [2] 0.038 | [3] 0.057 | [4] 0.008 | [5] -0.038

PMM1 (UniProt Q92871)
UniProt Q92871, sequence (Q92871 whole entry, looked up): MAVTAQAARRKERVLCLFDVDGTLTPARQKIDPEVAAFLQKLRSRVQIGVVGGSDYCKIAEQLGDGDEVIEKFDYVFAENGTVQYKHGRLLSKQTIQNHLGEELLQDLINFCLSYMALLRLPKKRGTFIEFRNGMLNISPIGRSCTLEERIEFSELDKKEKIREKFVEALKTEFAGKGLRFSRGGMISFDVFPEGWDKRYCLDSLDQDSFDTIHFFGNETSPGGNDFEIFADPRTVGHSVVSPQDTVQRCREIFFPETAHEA
inactive: [1] -0.031 | [2] -0.001 | [3] 0.091 | [4] 0.004 | [5] -0.006

PDCD6 (UniProt O75340)
UniProt O75340, sequence (O75340 whole entry, looked up): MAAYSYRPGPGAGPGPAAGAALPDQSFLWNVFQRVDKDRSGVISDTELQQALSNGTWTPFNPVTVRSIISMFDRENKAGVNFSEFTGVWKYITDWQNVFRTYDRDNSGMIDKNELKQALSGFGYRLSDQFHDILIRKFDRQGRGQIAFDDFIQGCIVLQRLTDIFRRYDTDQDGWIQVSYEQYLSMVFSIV
inactive: [1] -0.024 | [2] 0.057 | [3] 0.107 | [4] -0.052 | [5] 0.003

PSMC1 (UniProt P62191)
UniProt P62191, sequence (P62191 whole entry, looked up): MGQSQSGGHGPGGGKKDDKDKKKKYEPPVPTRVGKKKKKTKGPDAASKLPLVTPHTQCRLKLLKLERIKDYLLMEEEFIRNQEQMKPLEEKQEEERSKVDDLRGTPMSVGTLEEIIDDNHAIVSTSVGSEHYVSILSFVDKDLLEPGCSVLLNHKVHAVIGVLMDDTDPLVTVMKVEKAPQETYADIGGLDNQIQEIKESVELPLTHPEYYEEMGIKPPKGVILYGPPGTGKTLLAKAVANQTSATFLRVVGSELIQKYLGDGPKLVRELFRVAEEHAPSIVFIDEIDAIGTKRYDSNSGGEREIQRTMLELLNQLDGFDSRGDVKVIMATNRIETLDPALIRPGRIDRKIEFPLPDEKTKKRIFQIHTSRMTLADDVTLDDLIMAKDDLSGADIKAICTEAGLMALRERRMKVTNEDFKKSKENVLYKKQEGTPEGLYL
inactive: [1] 0.047 | [2] -0.09 | [3] -0.002 | [4] 0 | [5] 0

PCYT1A (UniProt P49585)
UniProt P49585, sequence (P49585 whole entry, looked up): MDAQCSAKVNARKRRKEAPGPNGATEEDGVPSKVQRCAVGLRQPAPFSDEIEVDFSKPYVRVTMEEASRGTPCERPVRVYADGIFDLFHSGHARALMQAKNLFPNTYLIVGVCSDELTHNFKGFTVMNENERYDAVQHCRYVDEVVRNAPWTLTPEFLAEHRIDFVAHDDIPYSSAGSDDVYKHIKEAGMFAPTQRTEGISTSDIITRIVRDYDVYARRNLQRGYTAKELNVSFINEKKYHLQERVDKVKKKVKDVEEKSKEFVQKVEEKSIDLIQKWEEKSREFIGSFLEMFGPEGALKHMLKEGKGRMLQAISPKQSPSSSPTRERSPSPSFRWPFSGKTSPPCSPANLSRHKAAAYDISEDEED
inactive: [1] -0.035 | [2] 0.005 | [3] 0.056 | [4] -0.012 | [5] 0.019

POLR2K (UniProt P53803)
inactive: [1] 0.053 | [2] 0.06 | [3] 0.046 | [4] 0.032 | [5] -0.056

PAK4 (UniProt O96013)
UniProt O96013, sequence (O96013 whole entry, looked up): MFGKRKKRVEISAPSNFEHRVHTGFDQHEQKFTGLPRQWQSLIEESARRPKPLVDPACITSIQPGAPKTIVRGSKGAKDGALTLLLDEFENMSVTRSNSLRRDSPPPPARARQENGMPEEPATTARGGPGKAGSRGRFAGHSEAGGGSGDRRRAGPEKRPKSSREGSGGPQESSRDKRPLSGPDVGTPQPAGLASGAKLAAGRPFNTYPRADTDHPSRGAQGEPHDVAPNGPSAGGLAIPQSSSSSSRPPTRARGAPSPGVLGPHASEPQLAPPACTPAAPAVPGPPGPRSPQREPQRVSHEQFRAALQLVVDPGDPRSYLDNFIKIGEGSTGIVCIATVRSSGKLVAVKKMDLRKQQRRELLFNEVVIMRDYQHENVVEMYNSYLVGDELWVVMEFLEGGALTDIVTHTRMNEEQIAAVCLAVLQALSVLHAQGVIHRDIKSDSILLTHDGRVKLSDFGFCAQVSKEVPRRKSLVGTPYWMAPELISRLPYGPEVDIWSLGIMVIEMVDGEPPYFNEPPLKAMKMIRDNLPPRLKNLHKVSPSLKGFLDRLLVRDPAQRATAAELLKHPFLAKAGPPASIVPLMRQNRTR
inactive: [1] -0.005 | [2] 0.045 | [3] 0.102 | [4] -0.02 | [5] -0.016

PARP16 isoform 3 (UniProt Q8N5Y8)
UniProt Q8N5Y8, sequence (Q8N5Y8 whole entry, looked up): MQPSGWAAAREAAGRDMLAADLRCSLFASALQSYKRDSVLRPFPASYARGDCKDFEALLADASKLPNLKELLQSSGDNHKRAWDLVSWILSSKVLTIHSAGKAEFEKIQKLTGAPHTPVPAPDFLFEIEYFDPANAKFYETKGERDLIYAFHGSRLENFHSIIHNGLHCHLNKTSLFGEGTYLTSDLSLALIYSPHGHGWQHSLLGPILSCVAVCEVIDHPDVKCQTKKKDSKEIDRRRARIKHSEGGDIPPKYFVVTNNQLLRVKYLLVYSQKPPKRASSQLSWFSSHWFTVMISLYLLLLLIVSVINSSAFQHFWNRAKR
inactive: [1] -0.019 | [2] -0.019 | [3] 0.012 | [4] -0.041 | [5] 0.001

PNPLA8 (UniProt Q9NP80)
UniProt Q9NP80, sequence (Q9NP80 whole entry, looked up): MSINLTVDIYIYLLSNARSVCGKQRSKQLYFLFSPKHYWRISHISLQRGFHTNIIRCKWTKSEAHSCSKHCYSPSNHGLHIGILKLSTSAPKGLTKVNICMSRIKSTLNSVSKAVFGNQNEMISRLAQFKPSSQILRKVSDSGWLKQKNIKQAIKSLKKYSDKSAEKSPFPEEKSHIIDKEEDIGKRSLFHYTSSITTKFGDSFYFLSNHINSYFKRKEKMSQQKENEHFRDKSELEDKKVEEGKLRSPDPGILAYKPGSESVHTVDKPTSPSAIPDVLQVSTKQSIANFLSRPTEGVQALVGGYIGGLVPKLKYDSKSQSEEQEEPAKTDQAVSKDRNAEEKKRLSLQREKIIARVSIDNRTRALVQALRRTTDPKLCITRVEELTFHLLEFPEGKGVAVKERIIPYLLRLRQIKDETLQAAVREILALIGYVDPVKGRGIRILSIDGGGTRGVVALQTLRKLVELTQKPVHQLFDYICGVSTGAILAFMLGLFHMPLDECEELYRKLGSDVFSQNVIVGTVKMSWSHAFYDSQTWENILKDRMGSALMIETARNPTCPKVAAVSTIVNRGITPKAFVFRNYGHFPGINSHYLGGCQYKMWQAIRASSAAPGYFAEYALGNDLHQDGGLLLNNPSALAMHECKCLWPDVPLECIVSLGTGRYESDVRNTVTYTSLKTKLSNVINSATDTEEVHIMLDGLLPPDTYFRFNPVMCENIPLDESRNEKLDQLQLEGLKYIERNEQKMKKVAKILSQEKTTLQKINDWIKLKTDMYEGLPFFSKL
inactive: [1] 0.024 | [2] 0.031 | [3] 0.007 | [4] -0.006 | [5] 0.024
